Assay results from ChEMBL document CHEMBL3988442, “University of Dundee, Small-Polar-MMV Screening Library” (2021).
Among all 48,000 compounds or so, about 13,000 (27%) showed an effect of 50% or more. This is one part of the list.

tested on: Wolbachia pipientis; assay: Anti-Wolbachia Cell-Based Screen; format: functional; design: scale not given: in the data most compounds retested in dose-response had high values; details: 5 µM

SMILES	Percent Effect [%]
NCc1cn(CC2CCCN(C(=O)NCc3ccc(Cl)cc3)C2)nn1 (configuration not stated)	-34.24
CCOc1ccc(C#N)cc1NCc1cc(C)on1	-2.452
O=C(NCCOCC1CC1)Nc1ccc(F)cc1	-7.278
CCN(CC)c1ccc(NC(=O)N2CCc3sccc3C2)cn1	-4.731
CS(=O)(=O)N1CCCCCC1c1cc(-c2ccc(F)cc2)no1 (configuration not stated)	132.6
c1nc2n(c1CN1CCOCC1)CCN(C1CCOC1)CC2 (configuration not stated)	-7.987
Cc1ccc(N2CCCC3(COCCN(c4ccccn4)C3)C2)nn1.O=C(O)C(F)(F)F (configuration not stated)	88.94
FC(F)(F)Cn1ccnc1CN1CCCC1c1noc(C2CC2)n1 (configuration not stated)	2.411
CCOC(=O)N1CC2(CCNCC2)c2cc(Cl)ccc21.Cl	107.5
CCCC1CCCN(C(=O)Nc2ccnc(C(=O)N(C)C)c2)CC1 (configuration not stated)	-1.886
CC(C)c1nc2c(n1C)CCN(Cc1nc(-c3ccsc3)no1)C2	5.269
Cc1cc(S(=O)(=O)N2CCCN3CCCC3C2)ccc1F (configuration not stated)	-4.296
Cc1nc(CCNc2nc(N(C)C)nc3c2CCCC3)cc(=O)[nH]1	13.62
Cc1cccc(CNC[C@H]2COCc3nc4cccnc4n32)n1	-11.24
CNC(=O)C1CCN(C(=O)CCn2cccn2)CC1	-8.925
CN(C)CCN1CC(C(=O)NCc2ccc(C#N)cc2)CC1=O (configuration not stated)	-12.86
NC(=O)c1cccc(CC2CCN(C(=O)CCCN3CCOCC3)C2)c1 (configuration not stated)	-2.023
COCc1nc(C(=O)N2CCN(Cc3cc(C)on3)CC2)cs1	-18.23
CC(NC(=O)c1cccc(CN2CCN(C)CC2)c1)c1ccccn1 (configuration not stated)	-0.367
OC1(CN2CCCC2)COCCN(c2nnc(-c3ccccc3)s2)C1 (configuration not stated)	-13.1
CNC(=O)[C@H]1C[C@@H]2CN(Cc3ccc(OC)cc3)C[C@H]1O2.O=C(O)C(F)(F)F	98.44
CS(=O)(=O)N1CCCC(C(=O)Nc2cnn(Cc3ccc(Cl)cc3)c2)C1 (configuration not stated)	106.8

SMILES	Percent Effect [%]
COc1ccccc1-c1noc(CCC(=O)NC(C)Cn2cccn2)n1 (configuration not stated)	-41.91
C1CN(c2nc3c(c(NC4CC4)n2)CN(CC2CCOC2)CC3)CCO1 (configuration not stated)	-9.007
CC(=O)Nc1nc(C(=O)NC(C)c2ccc(F)c(F)c2)cs1 (configuration not stated)	54.27
O=C(NC1CC1)N1CC[C@H](OCC2CC2)[C@@H]1Cc1cccnc1.O=C(O)C(F)(F)F	-2.258
Cc1c(C(=O)NC2(C#N)CCSC2)nnn1-c1ccccc1Cl (configuration not stated)	1.619
CN(CCOc1ccc(F)cc1)S(=O)(=O)N1CCOCC1	-1.618
Cc1ccc2c(n1)N(Cc1cccnc1)CCN(Cc1cnn(C)c1)C2	105.8
CC(NC(=O)NCCCn1cncn1)c1ccc2c(c1)OCCO2 (configuration not stated)	5.809
CC(C)N1CCC(c2nccnc2Nc2ncccn2)CC1	97.4
CCC(NC(=O)CS(=O)(=O)C1CCCC1)c1cc(F)ccc1F (configuration not stated)	-16.07
Cc1cc(OCc2cccc(F)c2)ccc1NC(=O)C(C)NC(N)=O (configuration not stated)	-0.2467
OCCN1CCN(Cc2cnc3c(-c4ccccc4)cnn3c2)CC1	-3.434
CN1CCCC1c1ccc(C(=O)Nc2c3c(nn2C)CCC3)s1 (configuration not stated)	105.6
Cc1ccc(C)c(S(=O)(=O)N2CCN(C)C3(CCC(=O)N(C)CC3)C2)c1 (configuration not stated)	-7.559
COc1cc(CN2CCN(CC3CC3)[C@@H]3CS(=O)(=O)C[C@@H]32)cc(OC)c1	-1.299
Cn1cncc1-c1nnc([C@H]2CCN(CC3CCCCC3)C2)o1	-8.237
O=c1cc(N2CCCCC2)cnn1CCCn1cccn1	21.14
Cc1cc(N2CCN(C(=O)c3cn(C)c4ccccc34)CC2)nc(C)n1	1.104
O=C(NCCc1ccc2c(c1)OCO2)C1CCCN(Cc2ccco2)C1 (configuration not stated)	-5.327
COc1cccc2c1OCC(CNC(=O)CSc1ccccn1)C2 (configuration not stated)	-6.827
Cn1cnn(Cc2c(F)cccc2Br)c1=O	12.84
CC1c2ncc(Cn3cccn3)n2CCN1Cc1cccnc1.O=C(O)C(F)(F)F.O=C(O)C(F)(F)F (configuration not stated)	97.64

SMILES	Percent Effect [%]
NS(=O)(=O)CC1CCN(c2ncccc2C(F)(F)F)CC1	-0.5729
CCN(Cc1ccc(-c2ccccn2)cc1)C1CCS(=O)(=O)C1 (configuration not stated)	-8.377
CC(C)OCCOCc1cccc(NC(=O)N2CCCC(O)C2)c1 (configuration not stated)	-8.695
CC(C)(C)N1CC(C(=O)N2CCN(CCc3ccccc3)CC2)CC1=O (configuration not stated)	4.322
CC(C)(C)NC(=O)C1CSCN1S(=O)(=O)c1ccccc1F (configuration not stated)	-0.6778
COc1cccc([C@H]2CN(C(=O)c3nnc4n3CCCC4)C[C@@H]2N)c1	-27.9
Cc1noc(C)c1C(=O)N1CCCN(Cc2cscn2)CC1	110.4
CN(Cc1ccc(F)cc1)[C@@H]1CN(S(C)(=O)=O)C[C@H]1O	89.96
O=C(C1CCCCC1)N1CCC(n2nc(-c3ccco3)ccc2=O)CC1	79.69
CC(CNC(=O)N1CCS(=O)(=O)CC1)Cc1cccs1 (configuration not stated)	21.62
CCC(CN1CCCC1)n1cncc1-c1cnn(Cc2ccccc2)c1.Cl (configuration not stated)	116
COc1ccc(S(=O)(=O)NCC(N)c2ccccc2)c(C)c1.Cl (configuration not stated)	-12.16
COc1c(C)cnc(CN(C)C(=O)c2ccccc2O)c1C	-2.97
Cc1noc([C@@H]2CC[C@@H]3[C@@H](CCN3c3nnc(C)s3)O2)n1.O=C(O)C(F)(F)F	108.3
COCc1ccc(C(=O)N2CCCN(C(=O)OCC(C)C)CC2)cc1	6.896
Cc1cc(C(=O)NC2(C#N)CCSCC2)n(C)n1	-9.689
Cc1ccc(-c2nc(C(=O)N(C)CC(=O)N(C)C)cs2)c(C)c1	-25.77
CC(C)NC(=O)C1CCc2nnc(C(C)(C)C)n21 (configuration not stated)	100.1
CN(C)CCn1c([C@H]2CCCO2)cc2cccnc21	104.2
CCOC(=O)c1cn(CC(O)c2ccccc2OC)nn1 (configuration not stated)	-11.75
O=C(C1CCOC1)N1CCc2ncnc(NC3CCC3)c2CC1 (configuration not stated)	-0.188
CNC(=O)c1ccc(C2CN(C(=O)c3scnc3C)CCO2)nc1 (configuration not stated)	111.8

SMILES	Percent Effect [%]
O=C(CCNC(=O)c1ccc(Cl)cc1)NCc1nc(C2CC2)no1	-6.02
CCCN(Cc1cccnc1)C(=O)C1CCCN(C)C1 (configuration not stated)	-0.4884
Cc1ccc2oc([C@H]3CCN(Cc4ccccc4)C3)nc2c1	-4.088
CC(=O)N(C)C1CCN(C(=O)c2cccc3c2ccn3C)CC1	129.7
O=C(NCc1nnc2n1CCCCC2)N1CCc2ccccc2C1	97.78
COCCCn1ccc(NCc2cnc(C(C)(C)C)s2)n1	1.35
COCCN(CC1CCCN(C2Cc3ccccc3C2)C1)C(=O)CO (configuration not stated)	-6.477
Cc1cncc(NCC(O)c2ccco2)n1 (configuration not stated)	11.88
CN(C)C(=O)COCC1CN(CC2CCOCC2)Cc2ncn(C)c21 (configuration not stated)	99.32
Cc1nc[nH]c1CN1CCn2nc(CN3Cc4ccccc4C3)cc2C1	5.533
NC(=O)c1cc(C2CCCN(CCc3ccccn3)C2)n[nH]1 (configuration not stated)	-3.119
Cc1nn(C)cc1CN1CCCn2nc(CNC(=O)C3CCC3)cc2C1	-11.1
O=C(NCc1ccco1)N1CCCCC1c1nc(C2CC2)no1 (configuration not stated)	74.85
Cc1nc(CN(C)C2CCN(CC(=O)N(C)CCC#N)C2)no1 (configuration not stated)	-8.122
O=C(O)C(F)(F)F.c1ccc(CN2CCOC3(COCCN(c4ncccn4)C3)C2)nc1 (configuration not stated)	-5.957
COC1CCCN(Cc2nc(Cc3ccccc3F)no2)C1 (configuration not stated)	-1.199
CC(C)Cc1noc(CN2CCCN(C(=O)c3cccc(Cl)c3)CC2)n1	-52.16
COc1cccc(CNCc2c(C)nc3sc(C)cn23)c1OC	-11.36
O=C(CC1=CCCCC1)NCc1ccnc(OC2CCOCC2)c1	4.75
O=S(=O)(NCCc1nnc2ccccn12)c1cccnc1	-2.198
COCCN1CCc2onc(C(c3ccccc3)c3ccccc3)c2C1	19.48
Cc1cc(C(=O)N2CCCC(n3cncn3)C2)c(C)n1CC1CC1 (configuration not stated)	127.1

SMILES	Percent Effect [%]
O=C(CN(Cc1ccccc1)CC1CCOCC1)Nc1nccs1	-5.546
COc1ccc(-c2cc(C3CCCNC3)ccn2)cc1.Cl (configuration not stated)	198.3
Cc1ccc(C(=O)Nc2ccc(N3CCCC3)cn2)cc1F	-12.84
CCc1noc(C(C)N2CCN(c3ncnc4sccc34)CC2)n1 (configuration not stated)	-87.61
Cc1cc(N2CCC(NC(=O)CCc3cnn(C)c3)CC2)nc(C)n1	-6.539
Cc1nc(C)n(CCCNC(=O)C(C)n2ccnc2C(C)C)n1 (configuration not stated)	3.373
CCN1CCN(C2CCN(Cc3ncc(C(C)(C)C)o3)CC2)C1=O	-2.934
CN(CCCNC(=O)N1CCCC1c1ccsc1)c1ccccn1 (configuration not stated)	7.927
Cc1ccc(CS(=O)(=O)N2Cc3c(CN(C)C)nn(C)c3C2)cc1.O=C(O)C(F)(F)F	96.76
N[C@H]1CN(C(=O)c2ccccc2Oc2ccccc2)C[C@@H]1C1CC1	-0.964
CN1CCCC1CNC(=O)c1nnn(-c2ccc(F)cc2)c1C1CC1 (configuration not stated)	-4.807
Cc1cc2nc(CO[C@H]3CN(C4CCC4)C[C@H]3F)[nH]c2cc1C	-5.771
COc1ncccc1NC(=O)c1cccc(C)n1	-5.429
O=C(c1ccc(-n2cnnc2)cc1)N1CCC(Nc2cccnn2)CC1	87.89
CC(C)n1c(C(=O)N2CCCC2)nc2c1CCN(C)C2.O=C(O)C(F)(F)F	-17.76
Cc1cc(C)c(CNC(=O)N2CCC(N3CCNC3=O)CC2)c(C)c1	-1.308
Cc1cc(CNCC2(O)CCOCC2)ccc1Br	-3.743
O=C(Nc1cnccn1)[C@H]1CC[C@@H]2[C@@H](CCN2Cc2ccccn2)O1.O=C(O)C(F)(F)F	79.42
CCc1nc(CN2CCN(C(C)c3nc(C4CC4)no3)CC2)no1 (configuration not stated)	112.7
